Source: PubChem BioAssay
Calls of active or inactive are those of the source.

Key:
[1] = system: Plasmodium falciparum Sir2 (PF13_0152, Sir2A); test: Plasmodium falciparum Sir2A binding compounds – biochemical, small-molecule microarray, 635 nm fluorescence, primary screen (AID 1098); conditions: fluorescence 635 nm, higher = more signal;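 also: score merges spot fluorescence intensity with its signal-to-noise ratio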
[2] = probe aDKK1 binding to arrayed compounds – biochemical, biotinylated probe, 635/667 nm fluorescence, primary screen (AID 1099); conditions: small-molecule microarray, higher = more signal;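 also: score merges 667nm spot fluorescence with signal to noise across triplicate slides; reference of the scale not given here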
[3] = probe aCHRDL2 binding to arrayed compounds – biochemical, biotinylated probe, 635/667 nm fluorescence, primary screen (AID 1100); conditions: small-molecule microarray, higher = more signal
[4] = change in splice reporter luminescence, either direction, cell-based, HEK293, spliceosome inhibition project, primary screen (AID 1101); conditions: HEK293 splicing luciferase reporter, 24 h, higher = more signal, called active from +8 up or from −8 down;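 also: HEK293 cells carrying a splicing-competent luciferase reporter gene; test concentration not given here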
[5] = biological target: Fibroblast growth factor 10 (Homo sapiens) (UniProt O15520); test: compounds binding fibroblast growth factor 10 – biochemical, small-molecule microarray, 635 nm fluorescence, primary screen (AID 1102); conditions: FGF10 binding, fluorescence 635 nm, higher = more signal
[6] = system: glycogen synthase kinase-3 (GSK3A per assay name; protocol says GSK3B); test: compounds binding glycogen synthase kinase-3 – biochemical, small-molecule microarray, 635 nm fluorescence, GSK3A, primary screen (AID 1103); conditions: fluorescence 635 nm, higher = more signal; also: the record names both GSK3A and GSK3B
[7] = biological target: Epidermal growth factor receptor (Homo sapiens) (UniProt P00533); test: compounds binding epidermal growth factor receptor – biochemical, small-molecule microarray, 635 nm fluorescence, primary screen (AID 1104); conditions: EGFR binding, higher = more signal;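 also: score merges 667 nm emission intensity with spot signal to noise over triplicate slides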
[8] = biological target: Follistatin-related protein 3 (Homo sapiens) (UniProt O95633); test: compounds binding follistatin-related protein 3 – biochemical, small-molecule microarray, 635 nm fluorescence, primary screen (AID 1105); conditions: FSTL3 binding, higher = more signal;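 also: score merges emission near 667 nm and signal to noise per printed spot across three slides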
[9] = biological target: Dickkopf-related protein 1 (Homo sapiens) (UniProt O94907); test: small molecules binding DKK1 protein – biochemical, small-molecule microarray, 635 nm fluorescence scan, primary screen (AID 1106); conditions: higher = more signal;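 also: score merges emission near 667 nm with signal to noise over three replicate slides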
[10] = system: Inhibin beta A chain (activin A); test: small molecules binding activin A – biochemical, small-molecule microarray, 635 nm fluorescence scan, primary screen (AID 1107); conditions: INHBA, higher = more signal;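 also: mouse activin A protein probed at 4.33 µg/mL on printed slides; score merges bound-protein fluorescence near 667 nm with spot signal-to-noise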

Sequence of Epidermal growth factor receptor (Homo sapiens) (P00533 whole entry, looked up): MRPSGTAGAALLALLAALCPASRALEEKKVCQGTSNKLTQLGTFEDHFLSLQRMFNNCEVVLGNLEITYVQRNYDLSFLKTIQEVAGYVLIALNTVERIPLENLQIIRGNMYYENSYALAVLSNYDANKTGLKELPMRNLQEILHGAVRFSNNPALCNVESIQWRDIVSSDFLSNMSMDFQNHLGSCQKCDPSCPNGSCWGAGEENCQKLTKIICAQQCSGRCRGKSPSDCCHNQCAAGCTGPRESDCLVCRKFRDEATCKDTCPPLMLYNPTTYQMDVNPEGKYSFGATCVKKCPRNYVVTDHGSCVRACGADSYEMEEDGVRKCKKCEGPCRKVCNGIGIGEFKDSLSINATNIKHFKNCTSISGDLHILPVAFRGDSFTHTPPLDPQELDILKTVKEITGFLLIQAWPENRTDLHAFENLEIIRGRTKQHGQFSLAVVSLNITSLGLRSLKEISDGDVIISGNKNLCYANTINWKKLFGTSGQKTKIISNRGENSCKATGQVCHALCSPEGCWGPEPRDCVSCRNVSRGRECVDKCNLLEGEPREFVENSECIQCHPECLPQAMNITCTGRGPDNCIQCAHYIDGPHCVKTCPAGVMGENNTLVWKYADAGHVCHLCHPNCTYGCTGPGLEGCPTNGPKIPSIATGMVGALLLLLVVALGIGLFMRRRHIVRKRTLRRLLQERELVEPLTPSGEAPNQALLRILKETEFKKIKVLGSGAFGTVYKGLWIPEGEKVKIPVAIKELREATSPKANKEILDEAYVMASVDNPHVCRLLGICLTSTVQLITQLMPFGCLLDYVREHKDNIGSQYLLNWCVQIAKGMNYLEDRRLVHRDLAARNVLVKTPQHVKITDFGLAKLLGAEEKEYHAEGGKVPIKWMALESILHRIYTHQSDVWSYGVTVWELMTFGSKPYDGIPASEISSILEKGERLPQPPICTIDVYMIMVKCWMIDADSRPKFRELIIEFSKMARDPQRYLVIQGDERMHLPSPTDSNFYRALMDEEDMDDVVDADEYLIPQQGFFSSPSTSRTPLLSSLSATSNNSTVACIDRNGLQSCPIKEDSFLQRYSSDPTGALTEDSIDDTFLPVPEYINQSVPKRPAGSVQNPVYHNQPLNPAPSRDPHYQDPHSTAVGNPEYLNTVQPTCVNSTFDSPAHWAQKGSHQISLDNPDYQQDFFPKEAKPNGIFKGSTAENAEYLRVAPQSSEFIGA
Sequence of Dickkopf-related protein 1 (Homo sapiens) (O94907 whole entry, looked up): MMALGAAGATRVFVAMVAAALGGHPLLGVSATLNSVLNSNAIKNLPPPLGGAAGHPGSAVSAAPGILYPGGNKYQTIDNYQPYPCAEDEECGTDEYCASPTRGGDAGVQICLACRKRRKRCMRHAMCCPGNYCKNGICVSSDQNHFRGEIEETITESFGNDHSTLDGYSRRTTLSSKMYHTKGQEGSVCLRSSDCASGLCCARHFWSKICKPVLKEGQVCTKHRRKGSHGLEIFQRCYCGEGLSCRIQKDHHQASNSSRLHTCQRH
Sequence of Fibroblast growth factor 10 (Homo sapiens) (O15520 whole entry, looked up): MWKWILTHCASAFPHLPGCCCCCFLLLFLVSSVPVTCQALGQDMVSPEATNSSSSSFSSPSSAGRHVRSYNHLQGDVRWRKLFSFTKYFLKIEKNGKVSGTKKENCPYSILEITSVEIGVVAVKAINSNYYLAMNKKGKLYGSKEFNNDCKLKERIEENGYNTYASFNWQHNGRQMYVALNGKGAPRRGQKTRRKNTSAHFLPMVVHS
Sequence of Follistatin-related protein 3 (Homo sapiens) (O95633 whole entry, looked up): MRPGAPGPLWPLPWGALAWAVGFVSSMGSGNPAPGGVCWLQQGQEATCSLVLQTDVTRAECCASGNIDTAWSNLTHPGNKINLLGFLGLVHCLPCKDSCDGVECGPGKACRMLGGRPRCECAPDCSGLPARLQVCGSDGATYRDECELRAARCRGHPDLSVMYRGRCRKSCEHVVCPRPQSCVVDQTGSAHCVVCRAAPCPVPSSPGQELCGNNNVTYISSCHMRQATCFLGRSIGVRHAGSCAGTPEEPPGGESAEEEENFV

Compound | composite z-score [1] | composite z-score [2] | composite z-score [3] | z-score [4] | composite z-score [5] | composite z-score [6] | composite z-score [7] | composite z-score [8] | composite z-score [9] | composite z-score [10]
Cc1ccc(F)cc1S(=O)(=O)N[C@@H]1CCN(Cc2ccc(OC(C)C)cc2)C1 | -0.38 | -0.428 | -0.272 | 2.97 (inactive) | -0.514 | -0.654 | -0.662 | -0.746 | 0.183 | 0.834
C=CCNC(=O)[C@H]1[C@@H]2C(=O)O[C@@H](c3ccccc3)[C@@H](c3ccccc3)N2[C@@H](c2ccccc2OCCO)[C@]12C(=O)N(C(=O)OCCOC)c1ccc(C#CC3=CCCCC3)cc12 | 1.39 | 0.683 | 0.521 | -1.85 (inactive) | 0.996 | 1.22 | 0.69 | 1.32 | 1.11 | 1.41
O=C1O[C@@H](c2ccccc2)[C@@H](c2ccccc2)N2[C@@H](c3ccc(O)cc3)[C@]3(C(=O)Nc4ccc(C#CC5=CCCCC5)cc43)[C@@H](C(=O)N3CCN(c4ncccn4)CC3)[C@H]12 | 1.59 | -0.446 | -0.0675 | -0.339 (inactive) | 1.33 | 1.28 | 0.383 | 0.872 | 0.283 | -0.0915
C=CC[C@]12N=C(c3ccc(OCCCO)cc3)O[C@H]1c1ccccc1N(C)C2=O | 1.24 | 0.765 | 0.864 | -1.06 (inactive) | 0.597 | 1.3 | 0.177 | 0.472 | 0.334 | 1.3
C[N+](C)(C)CCCC[C@@H]1NC(=O)[C@@H]2C[C@H](C(=O)O)[C@H](c3ccc(O)cc3)N2C1=O | -0.72 | 0.0476 | 0.937 | 0.116 (inactive) | -1.57 | -1.32 | -1.04 | 0.0994 | -0.0081 | 0.614
COCCOC(=O)N1C(=O)[C@@]2(c3cc(C#CC4=CCCCC4)ccc31)[C@H](c1ccccc1OCCO)N1[C@H](c3ccccc3)[C@H](c3ccccc3)OC(=O)[C@H]1[C@@H]2C(=O)N1CCc2cc(OC)c(OC)cc2C1 | 0.162 | -0.636 | -0.834 | -0.222 (inactive) | 0.848 | 1.18 | 0.733 | 1.4 | 0.356 | -0.244
CN1C(=O)C2C=CC(C(O)c3c(F)cccc3Cl)N(Nc3ccccc3)C2C1=O (stereo not given) | 1.54 | 0.308 | 0.92 | 1.29 (inactive) | 0.657 | -0.0475 | 0.257 | 0.71 | -0.534 | 0.909
CCC[C@@H]1C[C@@]1(CCC)[C@@H](NP(=O)(c1ccccc1)c1ccccc1)c1ccc(Cl)cc1 | 0.219 | 0.0536 | 0.292 | -2.26 (inactive) | -0.489 | -0.965 | -0.537 | -0.366 | 0.102 | 1.18
C=CCOC(=O)[C@@H]1[C@H]2C(=O)O[C@H](c3ccccc3)[C@H](c3ccccc3)N2[C@H](c2ccc(OCCOC(=O)[C@H]3C[C@H]4C(=O)N[C@@H](CC(C)C)C(=O)N4[C@H]3c3ccc(O)cc3)cc2)[C@@]12C(=O)Nc1ccc(I)cc12 | 1.25 | 0.198 | -0.093 | 0.242 (inactive) | 1.4 | 1.32 | 1.08 | 1.51 | 0.931 | 0.463
CO[C@H]1O[C@H](CO)[C@@H](OC(=O)c2ccc(Br)cc2)[C@@H]2OC(=O)[C@@H](Cc3ccc4ccccc4c3)C/C=C/C[C@H](Cc3ccc4ccccc4c3)C(=O)O[C@@H]12 | 0.995 | 0.463 | 0.769 | -0.83 (inactive) | 0.429 | 0.548 | -0.567 | 0.323 | -0.54 | 0.588
CC=CC(O)C1C=CC2C(=O)N(C)C(=O)C2N1N1CCCCC1 (stereo not given) | 1.11 | 0.123 | 0.452 | 0.661 (inactive) | 0.888 | 1.23 | 0.519 | 1.26 | 0.22 | 0.898
O=C(O)[C@H](Cc1ccccc1)n1cc(-c2ccccn2)nn1 | -0.0726 | -0.22 | -0.323 | -0.27 (inactive) | 0.3 | 0.507 | 0.211 | 0.333 | 0.227 | 0.325
O=C1c2ccccc2[C@](Cc2ccccc2I)(C(=O)NCc2ccccc2)[C@H](c2ccc(CO)cc2)N1C1CCCCC1 | 0.851 | 0.969 | 0.357 | -0.216 (inactive) | 1.37 | 1.08 | 0.228 | 1.08 | 0.837 | 0.958
